According to ChEMBL document CHEMBL1961873, “Compounds: GSK PKIS; Assays: Nanosyn kinase panel” (2012):

Assays:
[1] = target: T1, Serine/threonine-protein kinase TBK1 (Homo sapiens) (UniProt Q9UHD2); settings: at 1 µM;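 note: values are mean inhibition of TBK1, screened as part of the GSK published kinase inhibitor set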
T1 sequence (whole entry): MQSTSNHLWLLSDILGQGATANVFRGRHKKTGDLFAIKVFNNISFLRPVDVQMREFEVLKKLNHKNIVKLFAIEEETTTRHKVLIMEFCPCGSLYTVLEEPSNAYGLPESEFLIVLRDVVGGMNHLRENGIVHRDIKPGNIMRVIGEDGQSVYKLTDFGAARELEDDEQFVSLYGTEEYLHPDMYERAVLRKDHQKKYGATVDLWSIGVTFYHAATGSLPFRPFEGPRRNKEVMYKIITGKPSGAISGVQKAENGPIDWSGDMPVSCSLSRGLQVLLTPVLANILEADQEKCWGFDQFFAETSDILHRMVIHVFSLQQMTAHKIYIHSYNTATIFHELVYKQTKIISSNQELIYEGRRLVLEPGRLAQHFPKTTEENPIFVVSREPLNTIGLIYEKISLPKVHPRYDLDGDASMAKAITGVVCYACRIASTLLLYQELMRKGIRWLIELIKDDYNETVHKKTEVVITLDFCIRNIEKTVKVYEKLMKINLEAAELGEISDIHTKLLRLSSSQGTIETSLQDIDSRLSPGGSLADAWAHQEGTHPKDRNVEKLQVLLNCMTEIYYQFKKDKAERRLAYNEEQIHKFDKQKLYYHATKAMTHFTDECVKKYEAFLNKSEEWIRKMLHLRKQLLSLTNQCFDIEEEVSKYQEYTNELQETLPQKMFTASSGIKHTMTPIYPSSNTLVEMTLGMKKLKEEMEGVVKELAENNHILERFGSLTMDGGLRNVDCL

[2] = target: T2, Testis-specific serine/threonine-protein kinase 1 (Homo sapiens) (UniProt Q9BXA7); settings: at 0.1 µM
T2 sequence (whole entry): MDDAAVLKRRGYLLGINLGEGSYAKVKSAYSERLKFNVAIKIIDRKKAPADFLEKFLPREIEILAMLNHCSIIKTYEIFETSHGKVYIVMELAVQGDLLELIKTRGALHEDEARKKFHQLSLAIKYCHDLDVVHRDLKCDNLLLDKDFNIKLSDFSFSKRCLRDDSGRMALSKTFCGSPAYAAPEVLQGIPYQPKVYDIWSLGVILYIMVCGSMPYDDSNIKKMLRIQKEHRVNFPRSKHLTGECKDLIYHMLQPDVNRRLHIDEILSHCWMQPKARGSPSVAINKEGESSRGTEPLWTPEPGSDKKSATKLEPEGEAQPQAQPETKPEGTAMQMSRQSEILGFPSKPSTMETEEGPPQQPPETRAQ

[3] = target: T2, Testis-specific serine/threonine-protein kinase 1 (Homo sapiens); settings: at 1 µM
[4] = target: T3, Testis-specific serine/threonine-protein kinase 2 (Homo sapiens) (UniProt Q96PF2); settings: at 0.1 µM
T3 sequence (whole entry): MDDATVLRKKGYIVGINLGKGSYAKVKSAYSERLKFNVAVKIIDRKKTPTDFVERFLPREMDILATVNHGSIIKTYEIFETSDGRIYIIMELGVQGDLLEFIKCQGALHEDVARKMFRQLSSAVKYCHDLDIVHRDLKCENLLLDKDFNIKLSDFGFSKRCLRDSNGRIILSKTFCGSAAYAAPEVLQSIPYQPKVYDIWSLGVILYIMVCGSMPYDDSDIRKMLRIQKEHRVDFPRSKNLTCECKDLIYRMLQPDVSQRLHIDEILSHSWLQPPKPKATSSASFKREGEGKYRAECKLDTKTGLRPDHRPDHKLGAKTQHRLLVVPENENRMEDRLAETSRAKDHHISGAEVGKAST

[5] = target: T3, Testis-specific serine/threonine-protein kinase 2 (Homo sapiens); settings: at 1 µM
[6] = target: Casein kinase I isoform alpha (Homo sapiens) (UniProt P48729); settings: at 0.1 µM
Sequence of Casein kinase I isoform alpha (Homo sapiens) (P48729 2-337 limits assumed): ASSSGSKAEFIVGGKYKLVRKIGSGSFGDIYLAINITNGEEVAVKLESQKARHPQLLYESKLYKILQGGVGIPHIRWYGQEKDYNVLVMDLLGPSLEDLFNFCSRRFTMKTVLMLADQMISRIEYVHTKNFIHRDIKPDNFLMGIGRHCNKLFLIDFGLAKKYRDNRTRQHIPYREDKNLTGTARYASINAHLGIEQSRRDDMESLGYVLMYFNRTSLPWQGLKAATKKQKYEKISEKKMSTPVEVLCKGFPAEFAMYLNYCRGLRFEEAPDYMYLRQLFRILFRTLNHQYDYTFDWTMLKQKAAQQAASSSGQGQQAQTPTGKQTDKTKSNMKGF

[7] = target: Casein kinase I isoform alpha (Homo sapiens) (UniProt P48729); settings: at 1 µM
[8] = target: Casein kinase I isoform gamma-1 (Homo sapiens) (UniProt Q9HCP0); settings: at 0.1 µM
Sequence of Casein kinase I isoform gamma-1 (Homo sapiens) (Q9HCP0 whole entry, looked up, canonical isoform): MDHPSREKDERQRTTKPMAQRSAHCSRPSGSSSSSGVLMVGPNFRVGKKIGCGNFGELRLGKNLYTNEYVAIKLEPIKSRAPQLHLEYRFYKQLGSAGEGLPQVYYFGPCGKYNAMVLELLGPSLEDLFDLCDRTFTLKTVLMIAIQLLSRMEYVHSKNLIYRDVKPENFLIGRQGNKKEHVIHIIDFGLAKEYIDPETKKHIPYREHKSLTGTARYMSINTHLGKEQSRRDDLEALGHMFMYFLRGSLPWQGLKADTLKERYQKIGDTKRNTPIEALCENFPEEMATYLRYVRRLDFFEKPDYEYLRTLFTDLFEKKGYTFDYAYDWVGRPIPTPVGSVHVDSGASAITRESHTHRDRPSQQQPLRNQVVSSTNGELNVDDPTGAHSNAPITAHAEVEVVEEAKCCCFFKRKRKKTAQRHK

[9] = target: Casein kinase I isoform gamma-1 (Homo sapiens) (UniProt Q9HCP0); settings: at 1 µM
[10] = target: Casein kinase I isoform gamma-2 (Homo sapiens) (UniProt P78368); settings: at 0.1 µM
Sequence of Casein kinase I isoform gamma-2 (Homo sapiens) (P78368 whole entry, looked up, canonical isoform): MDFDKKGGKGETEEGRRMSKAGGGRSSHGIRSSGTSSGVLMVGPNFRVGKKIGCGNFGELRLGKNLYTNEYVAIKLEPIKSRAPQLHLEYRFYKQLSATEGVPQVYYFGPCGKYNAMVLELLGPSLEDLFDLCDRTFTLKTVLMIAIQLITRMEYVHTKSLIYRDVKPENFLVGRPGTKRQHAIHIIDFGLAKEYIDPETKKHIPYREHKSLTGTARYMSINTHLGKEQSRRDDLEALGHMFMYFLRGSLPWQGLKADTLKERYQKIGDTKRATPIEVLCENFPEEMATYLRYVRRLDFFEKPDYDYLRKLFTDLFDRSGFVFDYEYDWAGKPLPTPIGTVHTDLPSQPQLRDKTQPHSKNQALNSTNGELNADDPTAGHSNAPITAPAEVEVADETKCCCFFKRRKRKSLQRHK

[11] = target: Casein kinase I isoform gamma-2 (Homo sapiens) (UniProt P78368); settings: at 1 µM
[12] = target: Casein kinase I isoform gamma-3 (Homo sapiens) (UniProt Q9Y6M4); settings: at 0.1 µM
Sequence of Casein kinase I isoform gamma-3 (Homo sapiens) (Q9Y6M4 whole entry, looked up, canonical isoform): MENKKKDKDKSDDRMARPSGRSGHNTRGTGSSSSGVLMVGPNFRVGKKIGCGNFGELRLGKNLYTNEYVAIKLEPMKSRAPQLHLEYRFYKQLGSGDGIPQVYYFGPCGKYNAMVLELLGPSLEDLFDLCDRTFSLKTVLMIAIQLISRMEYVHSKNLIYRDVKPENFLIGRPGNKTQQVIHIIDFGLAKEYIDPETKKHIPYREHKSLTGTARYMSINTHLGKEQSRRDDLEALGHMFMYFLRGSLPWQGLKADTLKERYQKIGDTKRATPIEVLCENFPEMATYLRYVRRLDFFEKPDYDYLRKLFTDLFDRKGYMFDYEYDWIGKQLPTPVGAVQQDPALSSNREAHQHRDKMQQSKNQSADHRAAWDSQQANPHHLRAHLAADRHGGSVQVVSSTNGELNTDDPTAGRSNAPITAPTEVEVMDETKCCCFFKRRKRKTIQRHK

[13] = target: Casein kinase I isoform gamma-3 (Homo sapiens) (UniProt Q9Y6M4); settings: at 1 µM
[14] = target: Cyclin-dependent kinase 1 (Homo sapiens) (UniProt P06493); settings: at 0.1 µM
Sequence of Cyclin-dependent kinase 1 (Homo sapiens) (P06493 whole entry, looked up): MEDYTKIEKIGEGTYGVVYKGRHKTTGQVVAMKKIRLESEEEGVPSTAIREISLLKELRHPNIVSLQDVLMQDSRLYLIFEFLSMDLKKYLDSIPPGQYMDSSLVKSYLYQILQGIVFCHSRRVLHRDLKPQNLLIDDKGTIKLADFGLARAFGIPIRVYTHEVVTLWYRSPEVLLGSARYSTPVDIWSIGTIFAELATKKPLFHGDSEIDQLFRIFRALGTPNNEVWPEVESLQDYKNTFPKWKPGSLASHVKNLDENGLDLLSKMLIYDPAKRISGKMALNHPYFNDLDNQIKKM

[15] = target: Cyclin-dependent kinase 1 (Homo sapiens) (UniProt P06493); settings: at 1 µM
[16] = target: Cyclin-dependent kinase 2 (Homo sapiens) (UniProt P24941); settings: at 0.1 µM
[17] = target: Cyclin-dependent kinase 2 (Homo sapiens) (UniProt P24941); settings: at 1 µM
[18] = target: Cyclin-dependent kinase 2 (Homo sapiens) (UniProt P24941); settings: at 0.1 µM; remark: listed apart in the source
[19] = target: Cyclin-dependent kinase 2 (Homo sapiens) (UniProt P24941); settings: at 1 µM; remark: listed apart in the source
[20] = target: CDK3/Cyclin E (Homo sapiens) (UniProt P24864+Q00526); settings: at 0.1 µM;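 note: reported percentages are mean inhibition values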
Sequence of CDK3/Cyclin E (Homo sapiens) (P24864 whole entry, looked up): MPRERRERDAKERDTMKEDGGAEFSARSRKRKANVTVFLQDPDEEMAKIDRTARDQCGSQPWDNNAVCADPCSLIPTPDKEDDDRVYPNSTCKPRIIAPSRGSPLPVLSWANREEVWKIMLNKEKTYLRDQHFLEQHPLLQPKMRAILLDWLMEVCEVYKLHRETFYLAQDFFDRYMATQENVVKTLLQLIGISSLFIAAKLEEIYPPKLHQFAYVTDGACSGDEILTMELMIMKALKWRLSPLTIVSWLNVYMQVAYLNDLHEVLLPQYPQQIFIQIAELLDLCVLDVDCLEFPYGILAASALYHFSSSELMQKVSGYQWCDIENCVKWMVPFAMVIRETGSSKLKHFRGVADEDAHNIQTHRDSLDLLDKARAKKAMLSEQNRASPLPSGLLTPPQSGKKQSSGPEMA
Sequence of CDK3/Cyclin E (Homo sapiens) (Q00526 whole entry, looked up): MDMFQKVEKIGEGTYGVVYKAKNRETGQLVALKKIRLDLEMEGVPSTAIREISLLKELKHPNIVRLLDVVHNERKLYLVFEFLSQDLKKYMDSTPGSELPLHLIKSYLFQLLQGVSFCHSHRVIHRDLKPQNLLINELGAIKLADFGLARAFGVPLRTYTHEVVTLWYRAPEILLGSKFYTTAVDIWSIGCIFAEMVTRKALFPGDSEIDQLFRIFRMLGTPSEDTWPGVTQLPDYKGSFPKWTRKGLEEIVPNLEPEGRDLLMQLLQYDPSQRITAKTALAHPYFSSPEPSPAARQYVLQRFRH

Structure (SMILES) | inhibition [1] | inhibition [2] | inhibition [3] | inhibition [4] | inhibition [5] | inhibition [6] | inhibition [7] | inhibition [8] | inhibition [9] | inhibition [10] | inhibition [11] | inhibition [12] | inhibition [13] | inhibition [14] | inhibition [15] | inhibition [16] | inhibition [17] | inhibition [18] | inhibition [19] | inhibition [20]
COc1cc2ncn(-c3cc(OCCc4ccccc4)c(C(N)=O)s3)c2cc1OC | 22.3% | 1.85% | 2.26% | -0.18% | -0.8% | 2.37% | 3.77% | 3.01% | 5.65% | 2.92% | 7.82% | 2.44% | 6.34% | 0.36% | 1.62% | 0.55% | 3.19% | 2.3% | 5.22% | 1.71%
C[C@@H](Oc1cc(-n2cnc3ccc(OC4CCN(C)CC4)cc32)sc1C(N)=O)c1ccccc1Cl | 4.33% | 4.11% | 10.3% | 2.61% | 1.72% | 4.09% | 6.16% | 0.61% | -0.21% | 0.26% | -0.19% | -1.77% | -4.38% | -1.71% | -2.15% | -1.38% | -0.94% | -0.63% | 2.09% | -3.54%
CN(C)CCCNc1nccc(-c2c(-c3ccc(F)cc3)nn3cc(C(F)(F)F)ccc23)n1 | 4.86% | 1.45% | -1.19% | 0.61% | -2.11% | 1.35% | 14.8% | -2.45% | -1.14% | -3.5% | -1.02% | -3.53% | -1.67% | -1.9% | 1.74% | -2.76% | 3.18% | -2.39% | 1.3% | 0.59%
COc1cccc(-n2cnc3c(N/N=C/c4ccncc4)ncnc32)c1 | 2.56% | 0.41% | 5.32% | 0.37% | 4.98% | 0.17% | 0.8% | -3.8% | -4.26% | -3.36% | -5.36% | -3.39% | -3.3% | -3.5% | 0.55% | -3.99% | 8.02% | -3.22% | -2.32% | -0.66%
c1ccc(-c2n[nH]cc2-c2ccnc(-c3ccc(OCCN4CCOCC4)cc3)c2)nc1 | 1.95% | -1.9% | -3.08% | -1.89% | -0.96% | 0.38% | 1.39% | -1.07% | -0.62% | -2.46% | -2.28% | -0.5% | 2.07% | 5.08% | 4.83% | 0.41% | 0.03% | 4.78% | 4.73% | 5.94%
c1ccc(Oc2ccc(Nc3ncc(-c4ccccc4)o3)cc2)cc1 | 2.41% | 1.11% | 1.56% | 0.35% | 0.74% | 5.38% | 7.2% | 0.74% | 2.02% | 0.49% | 2.07% | -0.2% | 1.13% | 0.18% | 1.13% | 0.43% | 1.24% | 0.94% | 3.16% | 0.29%
Cc1nnc(-c2ccc(C)c(-c3ccc(C(=O)NCc4ccc(Cl)cc4)cc3)c2)o1 | 3.88% | 4.06% | 4.33% | 1.65% | 3.27% | 2.79% | 4.63% | 0.71% | 2.06% | -1.05% | 1.06% | -1.5% | -0.65% | -3.13% | -1.46% | -1.4% | -2.99% | 0.91% | 0.03% | 4.6%
